# Data as given in PubChem BioAssay AID2568 (National Center for Advancing Translational Sciences (NCATS), 2010).
# Records with an inconclusive call do not appear. Activity calls are given as the source filed them. The call rests on the fitted dose curve.
# Target: Neuropeptide S receptor (Homo sapiens) (UniProt Q6W5P4)
# Assay: Confirmation Concentration-Response Assay for Antagonists of the Neuropeptide S Receptor: cAMP Signal Transduction, SAR for Probe
# Conditions: CHO-NPSR cells, cAMP TR-FRET, antagonist mode; series mostly up to 47.8 µM
# Excerpt: NIH Chemical Genomics Center [NCGC] NIH Molecular Libraries Probe Production centers Network [MLPCN] MLPCN Grant: X01-DA026210-01 Assay Submitter (PI): Heilig, Markus Alexander NCGC Assay Overview: Neuropeptide S receptor (NPSR), previously known as GPR154, is a recently de-orphanized G protein coupled receptor. Its endogenous ligand is the 20 amino acids peptide Neuropeptide S (NPS). […] NPS and its receptor are found in various tissues. Specifically they are highly expressed in brain areas that have been implicated in modulation of arousal, stress and anxiety. Central administration of NPS in mice produces an unusual profile of activity by inducing wakefulness and arousal, while at the same time suppressing anxiety. Therefore, NPSR may represent a novel drug target for the treatment of sleep and anxiety disorders. To identify NPSR antagonists, we developed a cell-based cAMP assay. NPS can stimulate the production of cAMP in Chinese hamster ovary cells stably expressing NPS receptor. This change in intracellular cAMP level can be detected by a homogeneous LANCE cAMP assay based on the TR-FRET (time resolved fluorescence resonance energy transfer) between a europium-labeled cAMP tracer complex and a cAMP-specific antibody labeled with Alexa Fluor 647. The europium-labeled cAMP tracer complex is formed by the tight interaction between Biotin-cAMP (b-cAMP) and streptavidin labeled with Europium-W8044 chelate (Eu-SA). Light pulse at 320 nm excites the europium of the cAMP tracer and the energy emitted is transferred to the Alexa molecule bound to the cAMP antibody, generating a TR-FRET signal at 665 nm. Residual energy from the europium will produce a light at 620 nm. The native unlabeled cAMP from cell lysates competes with the europium-cAMP tracer for antibody binding and reversely reduces the emission signal of Alexa by interrupting FRET between the two labeled molecules. Both emission signals from the FRET donor (620 nm) and the acceptor (665 nm) can be detected by a plate reader in the TRF mode. Expression of result in fluorescence ratio (665 nm/620 nm) helps to normalize differences due to cell density and reagent dispensing. This assay was successfully optimized to a 1536-well plate format. Select compounds from the primary screen (AID 1461) were chosen for confirmation based on potency, efficacy, SAR, and activity across other assays in PubChem and at NCGC. Other compounds are analogs of active compounds from the primary screen.
# NCGC Assay Protocol Summary: A Chinese hamster ovary (CHO) cell line stably expressing the NPS receptor (CHO-NPSR) was obtained from Dr. Heilig lab at NIAAA and maintained in F-12 Kaighn's media (Invitrogen, Carlsbad, CA, 21127) supplemented with 10 % FBS, 100 units/ml penicillin, 100 ug/ml streptomycin and 250 ug/ml geneticin at 37C, 5% CO2 in a humidified atmosphere. Before the assay, aliquots of cells were frozen and stored at -135C. The assay was performed in 1536-well format. Data are reported for both the ratio of the two emission wavelengths, and also for the component 'donor' channel, Em2=620. […] IC50 values were determined from concentration-response data modeled with the standard Hill equation. NPS 1536-well assay protocol: (1) Fresh or frozen CHO-NPSR cells were suspended in F-12 Kaighn's media supplemented with 10 % FBS, 100 units/ml penicillin and 100 ug/ml streptomycin. Cells were plated at 4 ul/well (1200 cells) to white, tissue culture treated 1536-well plates, and then cultured at 37C, 5 % CO2 for 16 to 30 hours. (2) Add 23 nl/well of compound in DMSO solution. The final titration for each compound was between 0.6 nM and 46 uM. (3) Add 1 ul of stimulation reagent (1X HBSS buffer, 5 mM HEPES, 0.1% BSA, 500 uM RO-201724 (Sigma-Aldrich, B8279), 1.5% Alexa 647-labeled anti-cAMP antibody (from Perkin Elmer), 100 nM NPS) (4) Incubation at 37C, 5 % CO2 for 60 min. (5) Add 1 ul/well detection reagent. […]
# Neuropeptide S receptor (Homo sapiens), sequence (Q6W5P4 whole entry, looked up): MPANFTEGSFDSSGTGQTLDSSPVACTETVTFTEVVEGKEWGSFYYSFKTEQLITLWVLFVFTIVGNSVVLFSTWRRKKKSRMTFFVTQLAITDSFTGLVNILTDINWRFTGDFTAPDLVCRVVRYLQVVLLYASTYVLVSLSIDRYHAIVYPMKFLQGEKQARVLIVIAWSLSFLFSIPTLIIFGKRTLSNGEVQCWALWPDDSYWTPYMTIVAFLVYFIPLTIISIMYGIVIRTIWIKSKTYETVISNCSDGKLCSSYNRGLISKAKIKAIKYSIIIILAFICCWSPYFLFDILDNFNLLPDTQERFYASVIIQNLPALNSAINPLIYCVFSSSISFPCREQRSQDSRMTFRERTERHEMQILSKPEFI
row,Compound,Potency
1,Cc1c(P(=S)(c2ccccc2)c2ccccc2)c2ccccc2n1C(=O)Cc1ccccc1,inactive
2,c1ccc(P(c2ccccc2)c2cnc3ccccn23)cc1,inactive
3,COc1ccc(C2c3ccccc3Oc3ncn(CCN4CCOCC4)c(=N)c32)cc1OC (stereo not given),6.14 µM (active)
4,COc1ccc(-n2cnc3c(c2=N)C(c2cccc(OC)c2)c2c(ccc4ccccc24)O3)cc1 (stereo not given),9.72 µM (active)
5,COc1cccc(C2c3c(ncn(-c4cccc(F)c4)c3=N)Oc3ccc4ccccc4c32)c1 (stereo not given),3.87 µM (active)
6,COc1cccc(C2c3c(ncn(-c4ccc(Br)cc4)c3=N)Oc3ccc4ccccc4c32)c1 (stereo not given),15.4 µM (active)
7,O=C(NCc1ccccc1)n1cc(P(=S)(c2ccccc2)c2ccccc2)c2ccccc21,inactive
8,COc1cccc(C2c3c(ncn(Cc4cccs4)c3=N)Oc3ccc4ccccc4c32)c1 (stereo not given),19.4 µM (active)
9,COc1cccc(C2c3c(ncn(-c4ccccc4SC)c3=N)Oc3ccc4ccccc4c32)c1 (stereo not given),7.72 µM (active)
10,COc1cccc(C2c3c(ncn(-c4ccccc4C(C)(C)C)c3=N)Oc3ccc4ccccc4c32)c1 (stereo not given),12.2 µM (active)
11,Cc1c(P(=S)(c2ccccc2)c2ccccc2)c2ccccc2n1C(=O)NCc1ccccc1,31.5 µM (active)
12,Cc1c(C(O)(c2ccccc2)c2ccccc2)[n+]2ccccc2n1C,inactive
13,COc1ccc(C2c3ccc4ccccc4c3Oc3ncn(CCN4CCOCC4)c(=N)c32)cc1OC (stereo not given),48.7 µM (active)
14,COc1cccc(C2c3c(ncn(-c4cccc(C#N)c4)c3=N)Oc3ccc4ccccc4c32)c1 (stereo not given),19.4 µM (active)
15,COc1cccc(C2c3c(ncn(-c4cccc(Cl)c4)c3=N)Oc3ccc4ccccc4c32)c1 (stereo not given),15.4 µM (active)
16,COc1cccc(C2c3c(ncn(-c4ccncc4)c3=N)Oc3ccc4ccccc4c32)c1 (stereo not given),19.4 µM (active)
17,O=C(NCc1ccc(F)cc1)n1c(-c2ccccc2)c(P(=S)(c2ccccc2)c2ccccc2)c2ccccc21,inactive
18,Cc1c(P(=S)(c2ccccc2)c2ccccc2)c2ccccc2n1C(=O)NCc1ccc(F)cc1,31.5 µM (active)
19,COc1cccc(C2c3c(ncn(-c4ccc(F)cc4)c3=N)Oc3ccc4ccccc4c32)c1 (stereo not given),15.4 µM (active)
20,COc1cccc(C2c3c(ncn(-c4ccc(NC(C)=O)cc4)c3=N)Oc3ccc4ccccc4c32)c1 (stereo not given),19.4 µM (active)

row,Compound,Potency
1,COc1ccc(C2c3c(nc(Cc4ccccc4)[nH]c3=O)Oc3ccc4ccccc4c32)cc1OC (stereo not given),inactive
2,COc1ccc2c(c1)Oc1ncn(CCN3CCOCC3)c(=N)c1C2c1ccc(OC)c(OC)c1 (stereo not given),19.4 µM (active)
3,Cc1c(P(=S)(c2ccccc2)c2ccccc2)[n+]2ccccc2n1CC(=O)c1ccccc1,4.45 µM (active)
4,Cn1cc(P(=O)(c2ccccc2)c2ccccc2)c2ccccc21,inactive
5,COc1cccc(C2c3c(ncn(-c4ccccc4Cl)c3=N)Oc3ccc4ccccc4c32)c1 (stereo not given),12.2 µM (active)
6,COc1ccc(C2c3c(ncn(CCCc4ccccc4)c3=N)Oc3ccc4ccccc4c32)cc1OC (stereo not given),24.4 µM (active)
7,COc1cccc(C2c3c(ncn(-c4ccccn4)c3=N)Oc3ccc4ccccc4c32)c1 (stereo not given),30.7 µM (active)
8,COc1ccc(C2c3c(n(Cc4ccccc4)cnc3=N)Oc3ccc4ccccc4c32)cc1OC (stereo not given),48.7 µM (active)
9,Cc1c(P(=S)(c2ccccc2)c2ccccc2)c2ccccc2n1CCCc1ccccc1,inactive
10,COc1cccc(C2c3c(ncn(-c4ccc(-c5ccccc5)cc4)c3=N)Oc3ccc4ccccc4c32)c1 (stereo not given),inactive
11,COc1ccc(C2c3c(nc(CCc4ccccc4)[nH]c3=O)Oc3ccc4ccccc4c32)cc1OC (stereo not given),inactive
12,CCOC(=O)c1ccc(-n2cnc3c(c2=N)C(c2cccc(OC)c2)c2c(ccc4ccccc24)O3)cc1 (stereo not given),15.4 µM (active)
13,Cc1c(P(=S)(c2ccccc2)c2ccccc2)c2ccccc2n1Cc1ccccc1,inactive
14,COc1cccc(C2c3c(ncn(-c4ccc(C(C)(C)C)cc4)c3=N)Oc3ccc4ccccc4c32)c1 (stereo not given),15.4 µM (active)
15,Cc1c(P(=S)(c2ccccc2)c2ccccc2)c2ccccc2n1CCc1ccccc1,inactive
16,COc1ccc(C2c3c(N)nc(CCc4ccccc4)nc3Oc3ccc4ccccc4c32)cc1OC (stereo not given),48.7 µM (active)
17,COc1cccc(C2c3c(ncn(-c4cccc(OC)c4)c3=N)Oc3ccc4ccccc4c32)c1 (stereo not given),9.72 µM (active)
18,OC(c1ccccc1)(c1ccccc1)c1cnc2ccccn12,inactive
19,COc1ccc(C2c3c(nc(CCCc4ccccc4)[nH]c3=O)Oc3ccc4ccccc4c32)cc1OC (stereo not given),inactive
20,COc1cccc(C2c3c(ncn(-c4ccc5c(c4)OCO5)c3=N)Oc3ccc4ccccc4c32)c1 (stereo not given),6.14 µM (active)
